Source: PubChem BioAssay (NCATS)
Records with an inconclusive call do not appear. A number with no mark means an inactive call. Activity calls are given as the source filed them. Calls follow the shape of the dose curve; as a rule, active = well fitted inhibition curve with a large enough effect; inconclusive = small, poorly fitted or top-dose-only effect; inactive = flat fitted curve, though single readings scatter.

System: NIH3T3
Experiment: qHTS assay to identify novel small-molecules to repurpose for Merkel cell carcinoma treatment (AID 1296009); also: nearly all actives have a fitted effect of over 60% in size
Conditions: MCC and control cell lines, CellTiter-Glo viability, 72 h; at 44.8 µM (top of the series) unless noted
In short: (§1)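 Cell viability, measured as CellTiter-Glo luminescence, was normalized between DMSO and no-cell wells. The cells had been exposed to 8- or 11-point compound dilutions for 72 hr at 37 degree celsius.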
% is scaled to controls: 0 for no effect and ±100 for the full control effect.

SMILES | outcome
CCC1(c2ccccc2)C(=O)N(COC)C(=O)N(COC)C1=O | inactive
c1ccc2c(c1)sc1ccccc12 | inactive
CCC(C)C(C)(COC(N)=O)COC(N)=O (configuration not stated) | inactive
c1ccc(N2CCNCC2)cc1 | inactive
NCCc1ccc(O)cc1 | inactive
C=C(C)[C@H]1CN[C@H](C(=O)O)[C@H]1CC(=O)O | inactive
CN1C(=O)NC(=O)C(C)(C2=CCCCC2)C1=O (configuration not stated) | inactive
O=C(CCCN1CCC2(CC1)C(=O)NCN2c1ccccc1)c1ccc(F)cc1 | inactive
CC1(C)C(C=C(Cl)Cl)C1C(=O)OC(C#N)c1cccc(Oc2ccccc2)c1 (configuration not stated) | inactive

System: UISO
Experiment: as above
Conditions: MCC and control cell lines, CellTiter-Glo viability, 72 h; series mostly up to 46 µM; activity change, negative = cytotoxicity: at the top concentration
In short: as §1

SMILES | activity change, negative = cytotoxicity | Potency
CC(Cc1ccccc1)N(C)Cc1ccco1 (configuration not stated) | 16.5% | 
CCC1(c2ccccc2)C(=O)N(COC)C(=O)N(COC)C1=O | 0.845% | 
c1ccc2c(c1)sc1ccccc12 | 21.6% | 
CCN[C@@H](C)Cc1cccc(C(F)(F)F)c1 | 21.2% | 
CCCOC(=O)c1cncn1C(C)c1ccccc1 (configuration not stated) | 12% | 
CNC(C)(C)Cc1ccccc1 | 7.88% | 
c1ccc(CN2CCNCC2)cc1 | -3.59% [at 155 µM] | 
O=C(Nc1ccc(Br)cc1)c1cc(Br)cc(Br)c1O | -21.8% | 
CNCC(=O)c1ccc(O)c(O)c1 | 13.5% | 
O=c1[nH]oc2c1CCNC2 | 15.6% | 
CN1CCC(O)(c2ccc(F)cc2)C(C(=O)c2ccc(F)cc2)C1 (configuration not stated) | 6.72% | 
CCC(C)C(C)(COC(N)=O)COC(N)=O (configuration not stated) | 12.9% | 
c1ccc(N2CCNCC2)cc1 | 6.4% | 
NC1=NC(=O)C(c2ccccc2)O1 (configuration not stated) | 20.3% | 
CCN(CCO)CCn1c(Cc2ccccc2)nc2c1c(=O)n(C)c(=O)n2C | 23.5% | 
CCN[C@H](C)Cc1cccc(C(F)(F)F)c1 | -5.12% [at 92.7 µM] | 
CC(Cc1ccccc1)NCCn1cnc2c1c(=O)n(C)c(=O)n2C (configuration not stated) | -21.2% [at 92.7 µM] | 

SMILES | activity change, negative = cytotoxicity | Potency
NCCc1ccc(O)cc1 | 27.4% | 
CCC(C)(C)c1ccc(O)cc1 | 14% | 
CC(C)=CC1C(C(=O)OCN2C(=O)C3=C(CCCC3)C2=O)C1(C)C (configuration not stated) | -27.4% | 
C=C(C)[C@H]1CN[C@H](C(=O)O)[C@H]1CC(=O)O | 21.1% | 
CC(C(=O)c1ccccc1)N(C)C (configuration not stated) | 19.3% | 
CN1C(=O)NC(=O)C(C)(C2=CCCCC2)C1=O (configuration not stated) | 10.9% | 
CC[N+]1(CC)CCC(OC(=O)C(O)(c2ccccc2)c2ccccc2)C1 (configuration not stated) | 4.68% | 
Nc1ccccc1C(=O)O | 12.9% | 
CCC1(c2ccc(N)cc2)CCC(=O)NC1=O (configuration not stated) |  | inactive
O=C(CCCN1CCC2(CC1)C(=O)NCN2c1ccccc1)c1ccc(F)cc1 | -7.89% | 
CC(=O)NC1CCSC1=O (configuration not stated) | 20.2% | 
O=C1CN=C(c2ccccc2)c2cc([N+](=O)[O-])ccc2N1 | -11.5% | 
O=P1(N(CCCl)CCCl)NCCCO1 (configuration not stated) |  | inactive
COC(=O)C(Cl)C(=O)OC | 6.35% | 
O=C(N/N=C/c1ccc([N+](=O)[O-])o1)c1cc([N+](=O)[O-])cc([N+](=O)[O-])c1O | 17% | 
CC1(C)C(C=C(Cl)Cl)C1C(=O)OC(C#N)c1cccc(Oc2ccccc2)c1 (configuration not stated) | 20.3% | 
